Measurements as given in PubChem BioAssay (NCATS).
Records with an inconclusive call do not appear. Where a call stands in place of a potency, no number is given. Calls of active or inactive are those of the source. Calls come from the whole dose curve.

assay: Primary qHTS for Vero E6 cytotoxicity: counterscreen for inhibitors of SARS-S pseudo-typed particle cell entry (AID 1479150); conditions: cell viability; series mostly up to 57.1 µM

Row | Structure (SMILES) | Potency | outcome
1 | O=C(C[C@@H]1NCCC[C@H]1O)Cn1cnc2cc(Br)c(Cl)cc2c1=O | inactive | 
2 | O=C(OCCN1CCCCC1)C(O)(c1ccccc1)c1ccccc1 | inactive | 
3 | FC(F)OC(F)(F)C(F)Cl (centres undefined) | inactive | 
4 | C=CC[C@]1(O)CC[C@H]2[C@@H]3CCC4=CCCC[C@@H]4[C@H]3CC[C@@]21C | inactive | 
5 | C[C@@H](CO)NC(=O)[C@@H]1C=C2c3cccc4[nH]cc(c34)C[C@H]2N(C)C1 | inactive | 
6 | CCNC1(c2cccs2)CCCCC1=O (centres undefined) | inactive | 
7 | O=P(O)(O)C(Cl)(Cl)P(=O)(O)O |  | inactive [at 5.34 µM]
8 | CCC1C(C)=NN=C(c2ccc(OC)c(OC)c2)c2cc(OC)c(OC)cc21 (centres undefined) | inactive | 
9 | C[C@@H]([C@H](O)c1ccccc1)N(C)C | inactive | 
10 | c1ccc2sc(SNC3CCCCC3)nc2c1 | inactive | 
11 | O=C1C[C@@H]2OCC=C3CN4CC[C@]56c7ccccc7N1[C@H]5[C@H]2[C@H]3C[C@H]46 | inactive | 
12 | NCC(O)c1cccc(O)c1 (centres undefined) | inactive | 
13 | CCOc1ccc2c3c1O[C@H]1[C@@H](O)C=C[C@H]4[C@@H](C2)N(C)CC[C@@]341 | inactive | 
14 | ClC1C(Cl)C(Cl)C(Cl)C(Cl)C1Cl (centres undefined) | inactive | 
15 | CC(C)CCON=O | inactive | 
16 | CCCCCCCCCC(=O)O[C@H]1CC[C@H]2[C@@H]3CCC4=CC(=O)CC[C@]4(C)[C@H]3CC[C@]12C | inactive | 
17 | C[N+]1(C)CCCCC1COC(=O)C(O)(c1ccccc1)c1ccccc1 (centres undefined) | inactive | 
18 | CC1CCC(C(C)C)C(OC(=O)c2ccccc2N)C1 (centres undefined) | inactive | 
19 | CC(C)(O)[C@@H]1[C@H]2OC(=O)[C@@H]1[C@]1(O)C[C@H]3O[C@]34C(=O)O[C@H]2[C@]14C | inactive | 
